Drawing on PubChem BioAssay, this text covers z-score for 14 compounds.

Activity calls are given as the source filed them.

The nature of assay [1]: A549 cell viability effects, profiling panel, calcein-AM fluorescence, 48 h, basal (AID 1162). To be noted: higher = more signal.
A short description of assay [2]: adipocyte viability effects, profiling panel, cell-based, 3T3-L1 adipocytes, calcein-AM fluorescence, 48 h, basal (AID 1163). To be noted: 3T3-L1 adipocytes viability, higher = more signal.
A short description of assay [3]: HepG2 cell viability effects, profiling panel, calcein-AM fluorescence, 48 h, basal (AID 1164). The conditions noted are these: higher = more signal.
Assay [4] is described as follows: MM1S cell viability effects, profiling panel, calcein-AM fluorescence, 48 h, basal (AID 1165).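 Further: viability of MM1S multiple myeloma cells under basal unstimulated conditions.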 The conditions noted are these: higher = more signal.
Assay [5] can be described thus: basal RPMI8226 viability, no added stimulus, profiling panel, cell-based, calcein-AM fluorescence, 48 h, PK04 Diversity Set (AID 1166).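 Further: cells grown under basal conditions without added stimulus.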 To be noted: RPMI8226 myeloma viability, higher = more signal.
Assay [6] is described as follows: basal HepG2 mitochondrial membrane potential changes, profiling panel, cell-based, JC-1 fluorescence, 24 h, 100 nL compound (AID 1167). The conditions noted are these: higher = more signal.
Assay [7] in a line: basal 3T3-L1 adipocyte mitochondrial potential changes, profiling panel, cell-based, JC-1 fluorescence, 3T3-L1 adipocytes, 24 h, 100 nL compound (AID 1168). The conditions noted are these: JC-1 mitochondrial fluorescence, higher = more signal, called active from +8 up or from −8 down.
A short description of assay [8]: basal RPMI8226 mitochondrial membrane potential changes, profiling panel, cell-based, JC-1 fluorescence, 24 h, 100 nL compound (AID 1169). The conditions noted are these: RPMI8226 myeloma, JC-1 mitochondrial potential fluorescence, higher = more signal.
Assay [9] can be described thus: basal MM1S mitochondrial membrane potential changes, profiling panel, cell-based, JC-1 fluorescence, 24 h, 100 nL compound (AID 1170). To be noted: higher = more signal.
Assay [10] in a line: A549 lung cancer cell viability effects, profiling panel, resazurin fluorescence, 24 h, PK04 Diversity Set (AID 1171). To be noted: higher = more signal, called active from +8 up or from −8 down. Background: Alamar Blue is a resazurin reagent that responds to reducing activity.
Further: test concentration not given here.

`C=C(CCCC)/C(=C/C[C@H](OC(=O)c1ccncc1)c1ccc(OCCO)cc1)c1cc(C(=O)OC)ccc1OC`: the z-score in assay [1] was -0.154; in [2], 1.55; in assay [3], -0.754; in [4], -1.47; in assay [5] it was -2.56; in assay [6], 1.22. Further, the z-score in assay [7] is 0.0667 (inactive); in assay [8], -0.281; in [9] it was -0.93; in assay [10], 0.54 (inactive).
As to `CCOC(=O)[C@H]1C/C=C/C[C@H](C(=O)OCC)C(=O)O[C@H]2[C@@H](OC)O[C@H](CO)[C@@H](OC(=O)c3ccc(Br)cc3)[C@@H]2OC1=O`, the z-score in [1] is 0.645; in assay [2], -0.009; in [3] it was 0.404; in [4], -3.12; in [5], -3.75; in [6], -0.971. Further, the z-score in [7] is -0.339 (inactive); in assay [8] it was -0.935; in [9] it was -1.3; in assay [10], -1.92 (inactive).
Regarding `CCOC(=O)C1=CCC(c2ccc(F)cc2)N(S(=O)(=O)c2ccc(C)cc2)C1` (stereo not given), the z-score was -1.02 in assay [1]; -1.12 in [2]; -0.444 in assay [3]; -0.434 in [4]; -1.5 in assay [5]; -0.717 in assay [6]. Further, the z-score in [7] is -1.01 (inactive); in [8] it was 0.641; in assay [9], -1.66; in [10], -0.0491 (inactive).
As to `COc1ccc([Si](C)(C)[C@H]2[C@H](CCn3cc([C@H](O)c4ccccc4)nn3)O[C@@]3(C(=O)N(C)c4ccccc43)[C@@H]2C)cc1`, the z-score in assay [1] was 0.239; in assay [2], -0.233; in assay [3] it was 0.132; in assay [4] it was -0.615; in assay [5], -1.79; in [6], -0.602. Also, the z-score in assay [7] is 0.331 (inactive); in assay [8], -1.16; in assay [9] it was -0.396; in [10] it was 0.32 (inactive).
With `COCC(=C=CC[C@H](O)c1ccccc1OCCO)CCO`, the z-score was 0.474 in assay [1]; -0.233 in [2]; 0.304 in assay [3]; -0.48 in assay [4]; -0.0001 in [5]; -0.853 in assay [6]. For the same compound, the z-score in [7] was -0.624 (inactive); in assay [8], -0.345; in assay [9], -0.654; in [10], -0.323 (inactive).
With `CCCNC(=O)[C@@H]1c2ccccc2C(=O)N(Cc2ccccc2OC)[C@H]1c1ccc(CO)cc1`, the z-score in assay [1] was 2.28; in [2] it was -0.272; in assay [3] it was 1.52; in assay [4] it was 0.513; in assay [5], 0.349; in assay [6], 1.67. Moreover, the z-score is 0.776 (inactive) in [7], 0.182 in assay [8], -0.565 in assay [9] and -0.0906 (inactive) in assay [10].
As for `COc1ccc([Si](C)(C)[C@H]2[C@H](CCO)O[C@@]3(C(=O)N(Cc4ccccc4)c4ccc(N5CCCCC5=O)cc43)[C@@H]2C)cc1`, the z-score in [1] is -0.0531; in [2], -0.627; in assay [3] it was -3.62; in [4] it was -2.03; in assay [5], -4.53; in assay [6] it was 2. In addition, the z-score was 0.355 (inactive) in [7], -0.781 in [8], 0.363 in assay [9] and -2.68 (inactive) in assay [10].
For the compound `COC(=O)c1c(CC[C@@H](CO)NC(=O)N[C@H](Cc2ccccc2)Cn2cc(-c3ccccn3)nn2)oc(C(C)=O)c1C(=O)OC`, the z-score in assay [1] was 0.372; in assay [2], 0.337; in assay [3] it was -0.362; in [4], 0.258; in assay [5], -0.406; in assay [6], -0.607. Also, the z-score in assay [7] was -0.821 (inactive); in [8], -0.0316; in [9], -0.131; in assay [10], -0.533 (inactive).
On to `NC(=O)N1C(=O)C2C(C1=O)C1C=C(CCCO)C2C(C2CC2)N1Cc1cc2c(cc1Br)OCO2` (stereo not given), for which the z-score in assay [1] was -0.318; in [2], 0.505; in assay [3] it was -0.0479; in assay [4], -2.42; in assay [5] it was -0.885; in [6] it was -0.258. Besides, the z-score was -0.274 (inactive) in [7], 0.21 in assay [8], -0.237 in assay [9] and -0.604 (inactive) in assay [10].
As for `O=C1[C@@]23C=C(Br)[C@H](C[C@@H]2COC3)[C@]12CO2`, the z-score in assay [1] is -0.186; in assay [2] it was -0.959; in [3], -1.1; in assay [4], -3.17; in assay [5] it was -2.02; in assay [6], -2.21. Besides, the z-score in [7] is -1.42 (inactive); in assay [8], -1.3; in assay [9], -2.19; in assay [10] it was -0.453 (inactive).
With `CCCCCN1CC=CC23O[C@@H]4C=CCOC(=O)[C@@H]4[C@H]2C(=O)N(C(C)CO)[C@@H]3C1=O` (stereo not given in full), the z-score was -0.33 in [1]; -0.093 in [2]; -0.177 in assay [3]; -0.425 in assay [4]; -0.0937 in assay [5]; -0.714 in assay [6]. Besides, the z-score in assay [7] was 0.282 (inactive); in [8], -0.704; in [9], -0.212; in [10] it was 0.0264 (inactive).
In the case of `COc1ccc([C@H]2C[C@H]3C(Br)=C[C@@]2(CO)C(=O)[C@]32CO2)cc1`, the z-score in [1] was -0.0583; in assay [2] it was -0.335; in [3] it was -0.898; in assay [4], -2.71; in assay [5], -0.106; in [6] it was -2.76. The z-score is 0.134 (inactive) in [7], -0.401 in assay [8], -1.09 in assay [9] and 0.417 (inactive) in assay [10].
Regarding `NC(=O)[C@@H]1[C@H]2C(=O)O[C@H](c3ccccc3)[C@H](c3ccccc3)N2[C@H](c2ccc(OCCO)cc2)[C@@]12C(=O)Nc1ccc(C#CC3=CCCCC3)cc12`, the z-score in [1] is -0.985; in [2], 1.06; in assay [3], -3.51; in assay [4], -3.28; in [5] it was -4.06; in [6] it was -2.81. Moreover, the z-score in [7] is 0.396 (inactive); in assay [8], -0.834; in assay [9] it was -1.71; in assay [10], -1.01 (inactive).
For `COCC(=C=CC[C@@H](O)c1ccc(OCCO)cc1)C[C@@H](O)c1ccccn1`, the z-score in [1] is -0.583; in assay [2], -0.936; in assay [3], -0.239; in [4], -0.149; in [5], -0.349; in [6], -0.964. Moreover, the z-score in assay [7] is -0.522 (inactive); in assay [8], 0.375; in [9], -0.719; in assay [10], 0.192 (inactive).
